# Assay outcomes: PubChem BioAssay, several laboratories
# 697 NFkB inh = lowers PMA/ionomycin-induced NF-kB signal in 697 B cells. 697 B-cell NF-kB luciferase reporter, 16 h. inhibition, % at 4 µM. 0.33% of 330,000 active. AID 435022; in the data active = inhibition above about 35%
# Mdm2 MdmX PPI = disrupts the human Mdm2-MdmX interaction | 3% of 330,000 active | AID 485346 | inhibition, % at 8 µM | SaOS-2 split-luciferase Mdm2/MdmX complementation, luminescence | O15151+Q00987;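 active = inhibition of at least 50% at 8 µM in the primary screen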
# Jurkat NFkB inh = lowers PMA/ionomycin-induced NF-kB signal in Jurkat cells; PMA/ionomycin-induced NF-kB luciferase reporter, luminescence; inhibition, % at 4 µM; 0.53% of 330,000 active; AID 435003; in the data active = inhibition above about 50%
# Shn3 3UTR inh = reduces Shn3 3'UTR luciferase signal in osteoblasts; Clone20 osteoblast Shn3 3'UTR firefly luciferase, 24 h; 0.52% of 360,000 active; inhibition, % at 12.5 µM;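 active = mean inhibition of at least 75% with every replicate also reaching 75%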;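 note: 0% = median of neutral control wells and 100% = pilot-screen positive control compound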
# Gli-Sufu antag = blocks Gli-Sufu signaling in a luciferase reporter; inhibition, % at 5 µM; Sufu-KO-LIGHT fibroblasts, Gli luciferase reporter luminescence; 0.74% of 340,000 active;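 active = inhibition above about 55%, limit read from the data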;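 note: 0% = DMSO-treated cells and 100% = wells with medium but no cells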
# Mdm2 MdmX conf = human Mdm2/MdmX binding inhibition, confirmed; shares compounds with Mdm2 MdmX PPI; inhibition, % at 8 µM; luminescent assay; 55% of 10,000 active; in the data active = inhibition above about 40%
# FLuc counter = inhibits full-length luciferase, flagging false Mdm2/MdmX hits. shares compounds with Mdm2 MdmX PPI. SaOS-2 full-length luciferase counterscreen, luminescence. inhibition, % at 8 µM. 77% of 6,200 active;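 active = mean inhibition at 8 µM reaching about 37%, which flags the compound as non-specific, limit read from the data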;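 note: p53-null SaOS-2 cells with luciferase driven by a doxycycline-inducible promoter; compound on cells about two nights before reading with doxycycline added after day one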
# Numbers without * were called inactive; . = not tested or not shown. Compounds with a hit are over-represented: about 3.8% of the library has one in this group of screens.
SMILES,697 NFkB inh,Mdm2 MdmX PPI,Jurkat NFkB inh,Shn3 3UTR inh,Gli-Sufu antag,Mdm2 MdmX conf,others
CSc1ccccc1CNc1nc(NCC2CC2)nc2ccsc12,.,.,.,76,.,.,
Cc1cccc(NC(=O)C(C)Sc2nc3ccccc3c(=O)n2CCCN2CCOCC2)c1 (centres undefined),-211,89*,-31,7,-3,71*,FLuc counter=51*
COc1ccc(NC(=O)N(C)C[C@H]2Oc3c(NC(=O)Nc4ccc(C(F)(F)F)cc4)cccc3C(=O)N([C@H](C)CO)C[C@@H]2C)cc1,20,60*,12,4,-3,43*,FLuc counter=69*
Cc1nc2ccc([N+](=O)[O-])cc2c(=O)n1Cc1ccc([N+](=O)[O-])cc1,28,20,8,23,9,.,
S=C(Cc1ccccc1)Nc1ccccc1,.,.,.,17,2,.,
NC(c1csc(Nc2ccc(C(=O)c3ccccc3)cc2)n1)c1ccccc1Cl (centres undefined),.,.,.,34,.,.,
COC(=O)c1ccc(OCC2c3cc(OC)c(OC)cc3CCN2C(=O)c2ccco2)cc1 (centres undefined),9,53*,45,57,6,43*,FLuc counter=71*
Cc1ccc(N/N=C(\C#N)C(=N)N2CCOCC2)cc1,-17,-47,-61,-75,-12,.,
CCC(=O)Nc1ccc(/C(C)=N/NC(=O)c2c(Br)c(C)nn2C)cc1,-15,18,19,-12,-1,.,
CCN1CC(CN(C)Cc2cn(-c3ccc(C)cc3)nc2-c2cccc(C)c2)CC1=O (centres undefined),-6,21,2,-8,20,.,
CCOc1ccc2nc(N3CCCC(C(=O)NCCCN4CC(C)CC(C)C4)C3)sc2c1 (centres undefined),-5,53*,-5,-42,20,21,
O=S(=O)(c1ccc(F)cc1)c1nc(-c2ccccc2)oc1N1CCOCC1,-11,-1,-7,10,-7,.,
COc1cccc(/C=N/Nc2cc(-n3nc(C)cc3-c3ccccc3)ncn2)c1O,2,59*,19,90*,41,78*,FLuc counter=50*
O[C@@H](c1cc(C(F)(F)F)nc2c(C(F)(F)F)cccc12)[C@H]1CCCCN1,-22,99*,15,10,2,78*,FLuc counter=47*
C#CCOCCOCCOCCNc1nc(N2CCN(C(=O)CCCCCCCCCCNC(=O)[C@H](CO)n3cc(CCCSC)nn3)CC2)nc(N2CCN(C(=O)CCCCCCCCCCNC(=O)[C@H](CCCCN)n3cc(C[C@@H](C)CC)nn3)CC2)n1,-33,100*,50,.,.,57*,FLuc counter=27
CC1(C)CC(NC(=O)C2CCN(S(=O)(=O)c3ccccc3C(F)(F)F)CC2)CC(C)(C)N1,3,-4,-22,-16,9,.,
CC(=O)N/C(=C/c1ccc([N+](=O)[O-])cc1)C(=O)O,-12,5,15,5,-8,.,
COCCN(C(=O)CSc1nnc(-c2cccc(F)c2)n1N)c1c(N)n(Cc2ccccc2)c(=O)[nH]c1=O,-9,9,-16,6,-10,.,
O=C(Nc1cc(Cl)ccc1O)c1snnc1-c1ccccc1,7,93*,-5,28,5,58*,FLuc counter=23
NS(=O)(=O)c1ccc(CCNC(=O)c2cc(-c3ccccn3)nc3ccc(Br)cc23)cc1,17,77*,-7,-2,3,16,
O=C(CSc1nc2nn(-c3ccccc3)c(=O)c-2c2n1CCCCC2)Nc1ccc(F)c(F)c1,19,55*,5,6,12,22,
Cc1ccc(C)c(CC(=O)N2CCCC(c3cc(C(=O)Nc4ccccc4Cl)no3)C2)c1 (centres undefined),.,.,.,18,.,.,
Cc1ccc(NC(=O)Nc2nnc(-c3ccccc3)o2)cc1,-33,-13,-15,-35,-14,.,
COC(=O)c1c(C)[nH]c(C(=O)CSc2ncnc3sc(-c4ccccc4)cc23)c1C,-40,67*,14,31,10,13,
CNC(=O)COc1ccc(-c2nn(C)c(=O)c3ccccc23)cc1,6,28,7,6,10,.,
O=C(COc1ccc(/C=N/NC(=O)c2cc3ccccc3o2)cc1Cl)Nc1ccccc1,19,97*,17,27,36,-100,
